Laboratory results published in PubChem BioAssay AID485346 (Sanford-Burnham Center for Chemical Genomics, 2010).
Among all 330,000 compounds or so, about 10,000 (3%) were called active.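 How the source made its calls: active means inhibition of at least 50% at 8 µM in the primary screen; inactive means the rest.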 This excerpt belongs to a sample that is enriched for actives.

Each compound was assayed against Protein Mdm4 (Homo sapiens) + E3 ubiquitin-protein ligase Mdm2 (Homo sapiens) (UniProt O15151+Q00987) (assay: inhibitors of human Mdm2-MdmX association, primary screen, cell-based, luminescence, split luciferase, SaOS-2, uHTS (AID 485346)). Conditions: SaOS-2 split-luciferase Mdm2/MdmX complementation, at 8 µM, hits give high values.
Chain of Protein Mdm4 (Homo sapiens) + E3 ubiquitin-protein ligase Mdm2 (Homo sapiens) (O15151 whole entry, looked up): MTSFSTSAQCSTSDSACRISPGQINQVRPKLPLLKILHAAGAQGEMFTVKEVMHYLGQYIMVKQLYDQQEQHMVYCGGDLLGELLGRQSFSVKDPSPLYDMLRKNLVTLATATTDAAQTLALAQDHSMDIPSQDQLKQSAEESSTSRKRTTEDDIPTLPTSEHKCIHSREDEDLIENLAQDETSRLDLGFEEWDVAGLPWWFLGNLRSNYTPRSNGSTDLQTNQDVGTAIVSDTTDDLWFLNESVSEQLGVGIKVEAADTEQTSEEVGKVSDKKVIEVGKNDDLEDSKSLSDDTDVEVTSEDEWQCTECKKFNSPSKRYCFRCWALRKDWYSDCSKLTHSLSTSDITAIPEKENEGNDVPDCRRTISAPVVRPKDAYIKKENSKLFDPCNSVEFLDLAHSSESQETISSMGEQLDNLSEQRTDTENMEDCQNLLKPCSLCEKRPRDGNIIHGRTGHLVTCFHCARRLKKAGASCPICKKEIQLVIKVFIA
Chain of Protein Mdm4 (Homo sapiens) + E3 ubiquitin-protein ligase Mdm2 (Homo sapiens) (Q00987 whole entry, looked up): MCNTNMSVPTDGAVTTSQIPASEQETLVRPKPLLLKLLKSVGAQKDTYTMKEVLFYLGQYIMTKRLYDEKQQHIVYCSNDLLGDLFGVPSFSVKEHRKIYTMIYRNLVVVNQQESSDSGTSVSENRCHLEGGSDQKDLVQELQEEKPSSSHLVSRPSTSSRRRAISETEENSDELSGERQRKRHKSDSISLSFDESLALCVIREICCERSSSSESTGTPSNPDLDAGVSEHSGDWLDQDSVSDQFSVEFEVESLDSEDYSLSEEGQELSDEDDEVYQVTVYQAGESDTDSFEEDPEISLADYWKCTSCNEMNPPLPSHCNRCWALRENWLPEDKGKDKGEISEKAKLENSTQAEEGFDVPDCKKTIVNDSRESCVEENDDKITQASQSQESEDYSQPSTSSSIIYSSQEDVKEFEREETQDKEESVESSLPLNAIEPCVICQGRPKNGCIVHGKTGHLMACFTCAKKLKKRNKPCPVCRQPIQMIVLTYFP

Structure (SMILES) | inhibition
COc1ccc(N2CCN(C(CNS(=O)(=O)c3ccc(C)cc3)c3ccccc3)CC2)cc1 (stereo not drawn) | 10.9% (inactive)
CC(=O)Nc1ccc(NC(=O)C2CCCN(S(=O)(=O)c3ccc(Cl)cc3)C2)cc1 (stereo not drawn) | 55.6% (active)
CC1=C/C(=N\OS(=O)(=O)c2ccccc2)C=CC1=O | 89.3% (active)
CC1(C)S[C@@H]2[C@H](NC(=O)COc3ccccc3)C(=O)N2C1C(=O)OCc1ccccc1 (stereo partly drawn) | -0.93% (inactive)
Cc1ccc(-n2[nH]c(C)c(/C=N/NC(=O)c3cccc([N+](=O)[O-])c3)c2=O)cc1C | 72.5% (active)
Cc1ccc(C(=O)Nc2nnc(-c3ccncc3)s2)o1 | -5.65% (inactive)
CC(Nc1nc(N2CCN(CCO)CC2)nc2ccccc12)c1ccccc1 (stereo not drawn) | -4.68% (inactive)
CCN1C(=S)N[C@@H](CCc2ccccc2)[C@H](C(=O)OC)[C@H]1C | 6.92% (inactive)
O=C1OCCN1C(=O)[C@H]1[C@H](c2ccc(Cl)cc2)C(c2cccc(Cl)c2)=NN1c1ccc(Br)cc1 | 43% (inactive)
O=C1CN(C(=O)c2ccccc2F)C(c2ccc(F)cc2)c2cc(F)ccc2N1 (stereo not drawn) | -22.4% (inactive)
O=C(N/N=C/c1cc2c(cc1Br)OCO2)C1COc2ccccc2O1 (stereo not drawn) | 3.36% (inactive)
CC(C)(C)OC(=O)C[C@H]1C/C=C\C[C@@H](CC(=O)N[C@H](CO)Cc2ccccc2)C(=O)NC[C@@H](c2ccccc2)OC1=O | 9.47% (inactive)
CC1Cc2ccccc2N1S(=O)(=O)c1cccc(C(=O)OCC(=O)N2CCOCC2)c1 (stereo not drawn) | 9.37% (inactive)
CC(Oc1ccc2c(-c3ccccc3)cc(=O)oc2c1)C(=O)NC(Cc1c[nH]c2ccccc12)C(=O)O (stereo not drawn) | 15.6% (inactive)
COc1ccccc1C(=O)NC(=S)NC12CC3CC(CC(C3)C1)C2 | 63.6% (active)
CC(C)CN1CCNC(=O)C1CC(=O)N(C)CC1CCOCC1 (stereo not drawn) | 11.5% (inactive)
CCn1c(CNC(=O)c2cc(OC)c(OC)c(OC)c2)cc2cc(C)ccc21 | 18.3% (inactive)
Cc1cc(C(=O)COC(=O)CCCN2C(=O)c3ccccc3C2=O)c(C)n1C | 6.08% (inactive)
CCOC(=O)C1=C(c2ccccc2)NC(=O)NC1c1cc(OCC)c(O)c([N+](=O)[O-])c1 (stereo not drawn) | -2.5% (inactive)
CCN(CC)CCN(C(=O)c1ccc(S(=O)(=O)N2CCOCC2)cc1)c1nc2cc3c(cc2s1)OCCO3 | 4.55% (inactive)

Structure (SMILES) | inhibition
CCOc1ccc2c(c1)c(=O)c(S(=O)(=O)c1ccc(C)cc1)cn2CC | 5.7% (inactive)
COc1ccccc1N1CCN(c2ccc([N+](=O)[O-])nc2)CC1 | 16.1% (inactive)
C=CCn1c(-c2ccccc2OCC)n[nH]c1=S | 18.7% (inactive)
O=C(NCC1CCCO1)c1cc2c([nH]c3ccccc32)c(-c2ccc(F)cc2)n1 (stereo not drawn) | 69.3% (active)
Oc1ccc(-c2cccc(-c3ccc(O)cc3)c2)cc1 | -24.2% (inactive)
COC(=O)c1ccccc1NC(=O)CSc1nnnn1C | -3.43% (inactive)
COc1cccc(Cn2cc(/C=N/NC(=O)c3cc(O)cc(O)c3)c3ccccc32)c1 | 23.5% (inactive)
Cc1ccc(Nc2cc(=O)n(C3CCCCC3)c(=O)[nH]2)cc1C | 54.2% (active)
COc1ccc(CC(=O)NCC(=O)N/N=C/c2cc(Br)ccc2OC)cc1 | 41.6% (inactive)
CC(Sc1nnc(CNC(=O)c2ccccc2F)n1C)C(=O)Nc1nccs1 (stereo not drawn) | -5.88% (inactive)
CC(=O)N/C(=C\c1ccccc1)C(=O)OC(C)C(=O)N(C)c1ccccc1 (stereo not drawn) | 19.3% (inactive)
CC1CN(C(=O)CCC(=O)NC2CCN(Cc3ccccc3)CC2)c2ccccc2O1 (stereo not drawn) | 22.7% (inactive)
O=C(NNC(=O)C1C2CCC(C2)C1C(=O)O)c1ccc(Cl)cc1 (stereo not drawn) | -14% (inactive)
Cn1cc([N+](=O)[O-])c(C(=O)Nc2ccc3c(c2)OCCO3)n1 | 15.1% (inactive)
COc1ccc(OC)c(C2C3=C(N=c4s/c(=C\c5cccc(O)c5)c(=O)n42)c2ccccc2CC3)c1 (stereo not drawn) | 79.2% (active)
Cc1[nH]n(-c2ccccc2)c(=O)c1/C=N/NC(=O)c1ccoc1C | 37.2% (inactive)
COc1ccc(/C=C/c2nnc(NC(=O)C(C)C)s2)cc1 | 18.7% (inactive)
Cc1cccc(NC(=O)c2nnn(-c3cccc(C(F)(F)F)c3)c2N)c1 | 8% (inactive)
CCSC1=NCCN1S(=O)(=O)c1ccc(F)cc1 | -0.662% (inactive)
C[C@H](CO)N1C[C@H](C)[C@@H](CN(C)S(=O)(=O)c2ccc(F)cc2)Oc2ccc(NC(=O)CCC(F)(F)F)cc2C1=O | -5.06% (inactive)

Structure (SMILES) | inhibition
CCCCC1(C(=O)OCC)NC(c2ccc(O)cc2)C2C(=O)N(c3ccccc3)C(=O)C21 (stereo not drawn) | 4.63% (inactive)
O=C(CCl)Nc1cccc(CP(=O)(c2ccccc2)c2ccccc2)c1 | 96.3% (active)
Nc1nc(COC(=O)CCC(=O)c2ccc(Cl)cc2)nc(Nc2ccccc2)n1 | -9.75% (inactive)
Cc1cc(N/N=C\c2ccc(Br)cc2)nc(-n2nc(C)cc2C)n1 | 35.8% (inactive)
CCCC(=O)NC(C)C(c1cccs1)N1CCN(c2ccccc2)CC1 (stereo not drawn) | 18.2% (inactive)
Cn1c(C(=O)NCCc2ccsc2)cc2c(=O)n(C)c3ccccc3c21 | -6.58% (inactive)
O=C(NCCc1ccccc1)Oc1ccc(Cl)cc1 | 11.2% (inactive)
COc1ccc(S(=O)(=O)Nc2ccc3cn[nH]c3c2)cc1[N+](=O)[O-] | 0.751% (inactive)
N#CCC(=O)N/N=C/c1cn(Cc2ccc3ccccc3c2)c2ccccc12 | 67.9% (active)
CNC1(c2nnnn2-c2c(C)cccc2C)CCOC(C)(C)C1 (stereo not drawn) | 1.22% (inactive)
C=CC[C@H](CC(=O)N(CCO)Cc1ccccc1)C(=O)N[C@@H](COC(=O)[C@@H](CC=C)Cc1ccc(F)cc1)Cc1ccccc1 | 67.8% (active)
COc1ccc2c(c1)c1nc3n(c(=O)c1n2CC(=O)Nc1ccccc1)CCS3 | 41.9% (inactive)
Cc1ccccc1-n1nnc2c(=O)oc3ccccc3c21 | 8.39% (inactive)
O=C(CSc1ccc(-c2ccc(Br)cc2)nn1)NCC1CCCO1 (stereo not drawn) | -18.5% (inactive)
CSc1nnc2ccc(-c3ccc(C)cc3)nn12 | 34.9% (inactive)
CC[C@]1(O)CC2CN(CCc3c([nH]c4ccccc34)[C@@](C(=O)OC)(c3cc4c(cc3OC)N(C=O)[C@H]3[C@@](O)(C(=O)OC)[C@H](OC(C)=O)[C@]5(CC)C=CCN6CC[C@]43[C@@H]65)C2)C1 (stereo partly drawn) | 67.5% (active)
Cc1cc(=O)n2c3c(cccc13)CCC2 | 0.512% (inactive)
COc1ccccc1NC(=O)CN(c1ccccc1OC)S(=O)(=O)c1ccccc1 | -19.5% (inactive)
